In PubChem BioAssay (Tox21):
Records with an inconclusive call do not appear. A call without a number means that no potency is given here. Active and inactive are the calls of the source. Calls come from the whole dose curve; as a rule, active = well fitted activation curve with a large enough effect in the repeat runs; inconclusive = weak or mixed curves; inactive = no such curve, though single readings can be large or run the other way.

biological target: Aryl hydrocarbon receptor (Homo sapiens) (UniProt P35869); experiment: qHTS assay to identify small molecule that activate the aryl hydrocarbon receptor (AhR) signaling pathway (AID 743085); details: HepG2 AhR-luc (HG2L7.5c1), luciferase, 24 h; series mostly up to 70.3 µM; note: nearly all actives have a fitted effect of over 15% in size;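 for activation: HG2L7.5c1 human HepG2 liver cells with stably integrated DRE-driven firefly reporter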
Sequence (P35869 whole entry, looked up): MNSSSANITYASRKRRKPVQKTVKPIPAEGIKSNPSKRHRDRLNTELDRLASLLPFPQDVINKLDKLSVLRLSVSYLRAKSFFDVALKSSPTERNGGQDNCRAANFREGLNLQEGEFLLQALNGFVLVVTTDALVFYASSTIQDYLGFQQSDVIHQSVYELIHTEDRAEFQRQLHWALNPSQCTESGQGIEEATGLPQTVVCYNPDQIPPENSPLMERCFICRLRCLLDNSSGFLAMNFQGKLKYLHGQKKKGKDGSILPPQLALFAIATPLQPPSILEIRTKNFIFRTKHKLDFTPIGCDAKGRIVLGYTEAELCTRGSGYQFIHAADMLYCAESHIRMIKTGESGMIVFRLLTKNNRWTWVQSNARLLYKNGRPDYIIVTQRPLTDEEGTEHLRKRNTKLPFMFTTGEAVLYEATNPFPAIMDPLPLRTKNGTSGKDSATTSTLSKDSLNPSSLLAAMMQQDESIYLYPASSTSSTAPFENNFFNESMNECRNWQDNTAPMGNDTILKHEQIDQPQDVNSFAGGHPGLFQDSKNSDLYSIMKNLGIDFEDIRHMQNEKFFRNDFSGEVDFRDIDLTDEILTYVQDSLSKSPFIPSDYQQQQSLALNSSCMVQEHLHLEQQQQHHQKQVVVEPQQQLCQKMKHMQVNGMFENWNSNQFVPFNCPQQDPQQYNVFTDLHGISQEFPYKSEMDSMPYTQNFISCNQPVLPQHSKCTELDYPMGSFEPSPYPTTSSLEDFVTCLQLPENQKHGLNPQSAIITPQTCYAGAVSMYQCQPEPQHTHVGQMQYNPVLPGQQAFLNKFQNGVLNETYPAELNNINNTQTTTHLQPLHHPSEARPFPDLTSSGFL
From the text: U.S. Tox21 Program National Center for Advancing Translational Sciences [NCATS] NIH Chemical Genomics Center [NCGC] U.S. Environmental Protection Agency [EPA] National Institutes of Environmental Health Sciences [NIEHS] National Toxicology Program [NTP] U.S. Food and Drug Administration [FDA] Tox21 Assay overview: The Aryl hydrocarbon Receptor (AhR), a member of the family of basic helix-loop-helix transcription factors, is crucial to adaptive responses to environmental changes. AhR mediates cellular responses to environmental pollutants such as aromatic hydrocarbons through induction of phase I and II enzymes but also interacts with other nuclear receptor signaling pathways. A cell based HepG2-AhR-luc assay (HG2L7.5c1 cell line, developed by Dr. Michael S. Denison, University of California at Davis, was used to assess the activation of AhR. HepG2 (human hepatocellular carcinoma) cells were stably transfected with an Ah receptor-responsive firefly luciferase reporter gene plasmid containing 20 dioxin responsive elements and luciferase reporter gene. Increased luciferase activity can be used to identify the compounds that induce AhR activation.
Tox21 Assay Protocol Summary: 4000 cells in 5 uL/well were dispensed into white wall/solid bottom 1536-well plates using a Multidrop Combi (Thermo Fisher Scientific Inc., Waltham, MA) dispenser. After the assay plates were incubated at 37C for 5 h, 23 nL of compound or DMSO vehicle was transferred to the assay plates by a pintool station (Kalypsys, San Diego, CA). The plates were incubated at 37C for 24 hr. After 1 ul/well of CellTiter-Fluor reagent (Promega, Madison, WI) was added into the assay plates using a Flying Reagent Dispenser (FRD) (Aurora Discovery, CA), the assay plates were incubated at 37C for 30 min. The fluorescence intensity in the plates was measured using a ViewLux plate reader (PerkinElmer, Shelton, CT), followed by the addition of 4 uL of ONE-Glo Luciferase Assay reagent (Promega) using an FRD (Aurora Discovery). After the assay plates were incubated at room temperature for 30 min, luminescence intensity was measured using a ViewLux plate reader (Perkin Elmer).
Potency is the fitted concentration of half-maximal effect.

Compound | Potency
Nc1c(Cl)c(F)nc(OCC(=O)O)c1Cl | inactive
CN1C(=O)COc2c(C(=O)NC3CN4CCC3CC4)cc(Cl)cc21 (stereo not given) | inactive
N#CN | inactive
ClC(Cl)(Cl)Cl | inactive
CN(C)CCc1c[nH]c2cccc(OP(=O)(O)O)c12 | inactive
C=C1C[C@@H]2[C@H](CC[C@]3(C)C(=O)CC[C@@H]23)[C@@]2(C)C=CC(=O)C=C12 | inactive
C=C(Cl)CSC(=S)N(CC)CC | inactive
O=P(O)(O)CN(CP(=O)(O)O)CP(=O)(O)O | inactive
O=C(Cl)C(Cl)Cl | inactive
O=c1[nH]oc2c1CCNC2 | inactive
CN(C)CCN(C)C | inactive
CC1=C2[C@H]3OC(=O)[C@@H](C)[C@@H]3CC[C@@]2(C)C=CC1=O | inactive
ClCOCCl | inactive
COC1=CC(=O)O[C@@H](/C=C/c2ccccc2)C1 | inactive
CC(C)[C@]12CC(=O)[C@H](C)[C@H]1C2 | inactive
CCC(C)(C#N)N=NC(C)(C#N)CC (stereo not given) | inactive
CCOP(=S)(OCC)SCCl | inactive
Cc1ccc2cc(C)ccc2c1 | inactive
CCSC(=O)Cl | inactive
CON(C)C(=O)Nc1ccc(Br)c(Cl)c1 | 30.6 µM (active)

Compound | Potency
COC(=O)c1ccccc1CS(=O)(=O)NC(=O)Nc1nc(OC)cc(OC)n1 | inactive
ClCCCCl | inactive
O=C(O)C(Br)(Br)Br | inactive
O=C(Cl)c1ccccc1 | inactive
C(COCC1CO1)OCC1CO1 (stereo not given) | inactive
O=C(O)CBr | inactive
CS(=O)(=O)Cl | inactive
CCOP(=O)(CN(CCO)CCO)OCC | inactive
CC[C@@H](CO)NC(=O)[C@@H]1C=C2c3cccc4[nH]cc(c34)C[C@H]2N(C)C1 | inactive
O=C(Cl)OCc1ccccc1 | inactive
CCCCCCCC(=O)Cl | inactive
CCCN1CCC[C@@H]2Cc3nc(N)ncc3C[C@H]21 | 21.1 µM (active)
COC(=O)[C@@H](N)CCCN/C(N)=N/[N+](=O)[O-] | inactive
Cc1ccc(S(=O)(=O)N[C@@H](CCCCN)C(=O)CCl)cc1 | inactive
S=C=S | inactive
COc1cccc([C@@]2(O)CCCC[C@@H]2CN(C)C)c1 | inactive
CCN(CC)C1CCCCC1 | inactive
CS(=O)(=O)c1ccc(C(=O)C2C(=O)CCCC2=O)c(Cl)c1COCC(F)(F)F | inactive
CCCCS(=O)(=O)Cl | inactive
CNC(=O)NC(O)C(Cl)(Cl)Cl (stereo not given) | inactive
